From PubChem BioAssay
Several values for one entry are separate records, joined by “and”; a condition that tells them apart may be missing. Equal values may be shown once. Activity calls are given as the source filed them.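 How the source made its calls, unless noted: active means normalized viability below 100% at a tested concentration; inactive means the rest.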

Assays:
[1] = Wnt pathway potentiators raising nuclear beta-catenin – imaging, WNT3A-conditioned medium, mouse C2C12, NPC library, primary screen (AID 1117326; in the data active means nuclear beta-catenin stimulation mostly above about 4.2%, no sharp cut-off; inactive means mostly below about 10%); settings: stronger effect = higher value
[2] = stimulators of insulin release from INS-1E, primary screen, cell-based, 5 mM glucose, NPC library (AID 1117329;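 active means compound raises insulin release from rat beta cells at 5 mM glucose, no numeric limit stated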); settings: rat INS-1E insulin secretion, at 10 µM, stronger effect = higher value
[3] = growth inhibition of GSK3B-pretreated HCT116 cells – cell-based, CellTiter-Glo, 0.2 to 20 µM (AID 1117336;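 active means compounds lowering colon cancer cell viability after pretreatment blocking the GSK3B kinase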); settings: HCT116 viability after GSK3B inhibitor, at 20 µM, stronger effect = higher value
[4] = inhibition of endothelial tube formation, primary screen, imaging, VEGF stimulated, CD31 staining, tube area, NPC library (AID 1117340;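 active means compound that reduces growth-factor-driven endothelial tube area in a mixed cell culture, no cutoff stated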); settings: VEGF-stimulated ADSC/ECFC co-culture, at 10 µM, stronger effect = higher value
[5] = GLP1 release stimulators, primary, NCI-H716, NPC library (AID 1117341;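 active means compound raises GLP1 secretion from the human gut endocrine cells, with no numeric limit stated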); settings: NCI-H716 cells, at 10 µM, stronger effect = higher value
[6] = HCT116 colon cancer cell growth inhibition, primary screen, CellTiter-Glo luminescence, NPC library (AID 1117342;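 active means compounds that lower survival of HCT116 colon cancer cells in the luminescence readout, no numeric limit stated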); settings: at 20 µM (top of the series)
[7] = reduced SW480 viability measured with CellTiter-Glo, NPC library, primary (AID 1117343;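 active means compounds that lower viability of the colon cancer cells in the luminescence readout, with no numeric limit stated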); settings: CellTiter-Glo luminescence; at 20 µM (top of the series)
[8] = NPC library primary testing for decreased DLD-1 cell viability via CellTiter-Glo (AID 1117346;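 active means compounds that lower survival of DLD-1 colon cancer cells in the luminescence readout, no cutoff given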); settings: DLD-1 viability, CellTiter-Glo luminescence; at 20 µM (top of the series)
[9] = target: 6-phosphogluconate dehydrogenase, decarboxylating (Homo sapiens) (UniProt P52209); experiment: inhibition of human phosphogluconate dehydrogenase – biochemical, recombinant enzyme, NADPH absorbance, primary screen (AID 1159550;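 active means at least 20% inhibition of 6-phosphogluconate dehydrogenase activity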); settings: recombinant 6PGD, NADPH absorbance 341 nm; at 10 µM; stronger effect = higher value
6-phosphogluconate dehydrogenase, decarboxylating (Homo sapiens), sequence (P52209 whole entry, looked up): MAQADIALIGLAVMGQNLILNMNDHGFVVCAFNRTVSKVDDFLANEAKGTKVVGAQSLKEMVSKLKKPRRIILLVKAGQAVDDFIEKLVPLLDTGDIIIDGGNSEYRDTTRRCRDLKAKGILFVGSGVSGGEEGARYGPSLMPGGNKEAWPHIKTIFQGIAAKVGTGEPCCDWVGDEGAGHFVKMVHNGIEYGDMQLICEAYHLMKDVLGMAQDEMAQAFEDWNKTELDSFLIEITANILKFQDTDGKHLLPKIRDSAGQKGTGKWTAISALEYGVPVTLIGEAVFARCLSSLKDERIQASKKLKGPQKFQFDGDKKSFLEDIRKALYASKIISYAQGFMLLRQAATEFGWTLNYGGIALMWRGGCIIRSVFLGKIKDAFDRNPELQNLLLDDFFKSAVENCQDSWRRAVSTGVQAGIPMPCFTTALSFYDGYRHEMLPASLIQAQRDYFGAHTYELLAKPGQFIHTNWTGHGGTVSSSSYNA

[10] = modulation of C. elegans fzo-1 (AID 1259413; call rule not given here;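 further: fzo-1 mutant C. elegans worms in liquid wells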); settings: C. elegans fzo-1 modulator screen, mean read-out; stronger effect = higher value
[11] = EMT-state selective cytotoxicity in co-culture – imaging, PC-3E GFP, TEM4-18 mCherry, primary screen (AID 1345086;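 active means compounds killing one labelled cell type while sparing the other, by normalised counts and ratio limits, not self-fluorescent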;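 on all read-outs here: cells exposed to compound for 72 h before imaging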;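 on red/green cell ratio (normalised): normalised mesenchymal count divided by normalised epithelial count so high means epithelial killing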); settings: PC-3E GFP / TEM4-18 mCherry co-culture, imaging cell counts, at 1 µM; for red/green cell ratio (normalised): actives lie on both sides, counts scaled to control wells, 1 = unselective
[12] = MELAS cybrid and Rieske KO viability enhancers – cell-based, MELAS cybrids, Rieske KO mouse fibroblasts, CellTiter-Glo, primary screen (AID 1508586;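 active means mean z-score across replicates of 1.96 or higher in either the MELAS or the Rieske mutant cell line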;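 further: z relative to plate mean and SD of compound and empty wells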); settings: low glucose
[13] = drug combination growth inhibition, ovarian cancer – cell-based, oncology-focused library, rucaparib conditional, profiling panel (AID 1508598); settings: patient-derived ovarian cancer cells, CellTiter-Glo viability, 144 h, stronger effect = lower value
[14] = target: NAD(+) hydrolase SARM1 (Homo sapiens) (UniProt Q6SZW1); experiment: blocking NAD cleavage by SARM1 SAM-TIR – cell lysate, NAD-Glo luminescence (AID 1508614;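 active means compound whose remaining NAD level is above about 45 nM, limit read from the data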); settings: SAM-TIR HEK293T lysate NADase, at 1 µM, stronger effect = higher value
NAD(+) hydrolase SARM1 (Homo sapiens), sequence (Q6SZW1 whole entry, looked up, the tested form may be a part): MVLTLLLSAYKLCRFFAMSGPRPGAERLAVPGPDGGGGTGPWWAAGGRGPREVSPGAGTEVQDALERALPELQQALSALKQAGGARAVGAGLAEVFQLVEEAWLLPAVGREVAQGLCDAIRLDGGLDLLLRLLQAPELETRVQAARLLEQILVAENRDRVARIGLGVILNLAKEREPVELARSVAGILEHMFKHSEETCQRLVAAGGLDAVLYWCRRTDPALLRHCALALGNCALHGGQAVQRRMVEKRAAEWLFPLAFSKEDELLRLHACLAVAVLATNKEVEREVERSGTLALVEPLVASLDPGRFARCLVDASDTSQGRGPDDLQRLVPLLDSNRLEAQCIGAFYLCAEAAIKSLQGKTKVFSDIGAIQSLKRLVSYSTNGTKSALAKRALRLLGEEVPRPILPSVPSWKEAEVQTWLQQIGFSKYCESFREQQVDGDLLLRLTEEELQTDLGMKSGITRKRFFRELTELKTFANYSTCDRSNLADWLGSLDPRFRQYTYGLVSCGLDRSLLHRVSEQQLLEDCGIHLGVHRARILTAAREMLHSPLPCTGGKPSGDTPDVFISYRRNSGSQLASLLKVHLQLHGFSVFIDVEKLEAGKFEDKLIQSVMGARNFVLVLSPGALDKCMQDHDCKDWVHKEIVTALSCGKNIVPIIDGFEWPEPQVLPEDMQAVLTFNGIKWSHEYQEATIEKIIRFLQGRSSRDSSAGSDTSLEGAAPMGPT

[15] = target: Mitogen-activated protein kinase 7 (Homo sapiens) (UniProt Q13164); experiment: Gal4-ERK5 driven luciferase induction – cell-based, HTS, primary screen (AID 1508626;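 active means luciferase signal above three times the same-plate solvent-only control wells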;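 further: luciferase driven by Gal4-ERK5 fusion binding five Gal4 sites before minimal TATA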); settings: HeLa Gal4-ERK5 transactivation, 18 h, at 5 µM, stronger effect = higher value
Mitogen-activated protein kinase 7 (Homo sapiens), sequence (Q13164 whole entry, looked up, the tested form may be a part): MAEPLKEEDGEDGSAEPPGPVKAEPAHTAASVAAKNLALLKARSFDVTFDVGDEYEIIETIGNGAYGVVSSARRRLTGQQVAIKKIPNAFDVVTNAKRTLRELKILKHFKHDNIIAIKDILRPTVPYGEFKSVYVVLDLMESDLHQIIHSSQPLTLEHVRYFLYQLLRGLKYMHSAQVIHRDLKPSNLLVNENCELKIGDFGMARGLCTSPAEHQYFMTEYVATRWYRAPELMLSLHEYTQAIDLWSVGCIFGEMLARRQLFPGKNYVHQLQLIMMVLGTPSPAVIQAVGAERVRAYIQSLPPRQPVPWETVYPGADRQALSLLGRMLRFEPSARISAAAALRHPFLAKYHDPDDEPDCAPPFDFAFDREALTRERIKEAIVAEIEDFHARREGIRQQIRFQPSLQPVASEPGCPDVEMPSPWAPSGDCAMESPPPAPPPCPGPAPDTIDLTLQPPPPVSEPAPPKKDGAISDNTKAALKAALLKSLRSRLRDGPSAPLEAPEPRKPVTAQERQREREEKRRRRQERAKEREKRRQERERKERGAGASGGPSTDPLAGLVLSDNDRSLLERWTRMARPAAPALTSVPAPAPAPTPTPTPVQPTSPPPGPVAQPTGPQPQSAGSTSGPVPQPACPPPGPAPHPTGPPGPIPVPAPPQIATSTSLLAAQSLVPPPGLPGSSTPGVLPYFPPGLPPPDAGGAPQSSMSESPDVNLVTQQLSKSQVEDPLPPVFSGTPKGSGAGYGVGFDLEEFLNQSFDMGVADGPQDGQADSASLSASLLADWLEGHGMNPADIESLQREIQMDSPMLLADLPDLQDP

F380Y = experiment: BK channel mutant inhibitors and activators – cell-based, U2OS BacMam, thallium flux, beta subunits, selectivity assay, profiling panel (AID 1259406;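 active means thallium flux through the channel raised or lowered by more than 3 SD from vehicle-only wells, actives on both sides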;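 further: initial slope of Thallos dye fluorescence rise after thallium is added; log ratio against the mean of 0.3% DMSO vehicle wells on the same plate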); settings: U2OS BacMam BK variants, at 30 µM
F380Y/beta1 = experiment: as above; settings: U2OS BacMam BK variants, at 30 µM
F380Y/beta2Delta = experiment: as above; settings: U2OS BacMam BK variants, at 30 µM
F380Y/beta4 = experiment: as above; settings: U2OS BacMam BK variants, at 30 µM
[16] = measured here: epithelial PC-3E GFP cell survival
[17] = measured here: mesenchymal TEM4-18 mCherry cell survival
[18] = MELAS cybrid survival, CellTiter-Glo 48 h, stronger effect = higher value
[19] = Rieske KO mouse fibroblast survival, CellTiter-Glo 72 h

CC(C)C(=O)Nc1ccc([N+](=O)[O-])c(C(F)(F)F)c1
0.95: normalised cell number [11, 17]
0.471 and 0.28 and 0.177: z-score [12, 19]
inactive: nuclear beta-catenin stimulation ([1]; at 10 µM) 0.6% | insulin secretion stimulation [2] 3.4% | viability decrease [3] 13.4% | tube area decrease [4] -12.8% | GLP1 secretion stimulation [5] -0.5% | inhibition of viability [6] 25.5% | viability decrease (inhibition) [7] 40.5% | viability decrease (inhibition) [8] -3.7% | inhibition [9] -5.89% | mean signal [10] 187 | red/green cell ratio (normalised) [11] 1.03 | z-score [12, 18] -0.353 and 0.314 and 0.345 | viability ([13]; at 0.000305 µM, OCI-C5x cells, with rucaparib 10 µM, 100% = cells with rucaparib alone) 102% | viability ([13]; at 0.000305 µM, OCI-C5x cells, without rucaparib) 114% | viability ([13]; at 0.000305 µM, OCI-P5x cells, without rucaparib) 103% | viability ([13]; at 0.00122 µM, OCI-C5x cells, with rucaparib 10 µM, 100% = cells with rucaparib alone) 114% | viability ([13]; at 0.00122 µM, OCI-C5x cells, without rucaparib) 115% | viability ([13]; at 0.00122 µM, OCI-P5x cells, without rucaparib) 104% | viability ([13]; at 0.00488 µM, OCI-C5x cells, with rucaparib 10 µM, 100% = cells with rucaparib alone) 111% | viability ([13]; at 0.00488 µM, OCI-C5x cells, without rucaparib) 113% | viability ([13]; at 0.00488 µM, OCI-P5x cells, with rucaparib 20 µM, 100% = cells with rucaparib alone) 107% | viability ([13]; at 0.00488 µM, OCI-P5x cells, without rucaparib) 106% | viability ([13]; at 0.0195 µM, OCI-C5x cells, with rucaparib 10 µM, 100% = cells with rucaparib alone) 114% | viability ([13]; at 0.0195 µM, OCI-C5x cells, without rucaparib) 118% | viability ([13]; at 0.0195 µM, OCI-P5x cells, with rucaparib 20 µM, 100% = cells with rucaparib alone) 104% | viability ([13]; at 0.0195 µM, OCI-P5x cells, without rucaparib) 105% | viability ([13]; at 0.0781 µM, OCI-C5x cells, with rucaparib 10 µM, 100% = cells with rucaparib alone) 112% | viability ([13]; at 0.0781 µM, OCI-C5x cells, without rucaparib) 116% | viability ([13]; at 0.0781 µM, OCI-P5x cells, with rucaparib 20 µM, 100% = cells with rucaparib alone) 103% | viability ([13]; at 0.0781 µM, OCI-P5x cells, without rucaparib) 112% | viability ([13]; at 0.313 µM, OCI-C5x cells, with rucaparib 10 µM, 100% = cells with rucaparib alone) 109% | viability ([13]; at 0.313 µM, OCI-C5x cells, without rucaparib) 109% | viability ([13]; at 0.313 µM, OCI-P5x cells, with rucaparib 20 µM, 100% = cells with rucaparib alone) 109% | viability ([13]; at 0.313 µM, OCI-P5x cells, without rucaparib) 115% | viability ([13]; at 1.25 µM, OCI-C5x cells, with rucaparib 10 µM, 100% = cells with rucaparib alone) 107% | viability ([13]; at 1.25 µM, OCI-C5x cells, without rucaparib) 118% | viability ([13]; at 1.25 µM, OCI-P5x cells, with rucaparib 20 µM, 100% = cells with rucaparib alone) 101% | viability ([13]; at 1.25 µM, OCI-P5x cells, without rucaparib) 113% | viability ([13]; at 5 µM, OCI-C5x cells, with rucaparib 10 µM, 100% = cells with rucaparib alone) 112% | viability ([13]; at 5 µM, OCI-C5x cells, without rucaparib) 133% | viability ([13]; at 5 µM, OCI-P5x cells, with rucaparib 20 µM, 100% = cells with rucaparib alone) 104% | viability ([13]; at 5 µM, OCI-P5x cells, without rucaparib) 112% | remaining NAD [14] 10 nM | luciferase signal [15] 76 AU | log fold change Tl+ flux (F380Y) 0.0165 | log fold change Tl+ flux (F380Y/beta1) 0.104 | log fold change Tl+ flux (F380Y/beta2Delta) -0.0159 | log fold change Tl+ flux (F380Y/beta4) -0.0805
active: viability ([13]; at 0.000305 µM, OCI-P5x cells, with rucaparib 20 µM, 100% = cells with rucaparib alone) 93.2% | viability ([13]; at 0.00122 µM, OCI-P5x cells, with rucaparib 20 µM, 100% = cells with rucaparib alone) 98.6%
-0.2%: nuclear beta-catenin stimulation ([1]; stimulation, at 2 µM)
0.92: normalised cell number [11, 16]

COc1ccccc1OCCNCC(O)COc1cccc2[nH]c3ccccc3c12 (stereo not drawn)
active: tube area decrease [4] 60.9% | inhibition of viability [6] 83.7% | viability decrease (inhibition) [7] 112% | viability decrease (inhibition) [8] 90.5% | log fold change Tl+ flux (F380Y/beta1) 0.26 | log fold change Tl+ flux (F380Y/beta2Delta) -0.29 | log fold change Tl+ flux (F380Y/beta4) 0.358
1.02 and 1.07: normalised cell number [11, 16]
inactive: nuclear beta-catenin stimulation ([1]; at 10 µM) 10.7% | insulin secretion stimulation [2] 1.9% | viability decrease [3] 7.2% | GLP1 secretion stimulation [5] 11.2% | inhibition [9] 6.21% | mean signal [10] 201 | red/green cell ratio (normalised) [11] 1.11 and 0.93 | z-score [12, 18] -0.281 and 0.201 and -0.32 | remaining NAD [14] 14 nM and 10 nM | luciferase signal [15] 340 AU | log fold change Tl+ flux (F380Y) -0.0291
-0.463 and 1.15 and -0.0666: z-score [12, 19]
2%: nuclear beta-catenin stimulation ([1]; stimulation, at 2 µM)
1.13 and 1: normalised cell number [11, 17]

NNC(=O)c1ccncc1
1.01: normalised cell number [11, 16]
1.19: normalised cell number [11, 17]
0.295 and -0.273 and 1.51: z-score [12, 19]
-1.2%: nuclear beta-catenin stimulation ([1]; stimulation, at 2 µM)
inactive: nuclear beta-catenin stimulation ([1]; at 10 µM) -1.9% | insulin secretion stimulation [2] -0.1% | viability decrease [3] -2.7% | tube area decrease [4] -10.4% | GLP1 secretion stimulation [5] 0.3% | inhibition of viability [6] 9.9% | viability decrease (inhibition) [7] 10.1% | viability decrease (inhibition) [8] 6.5% | inhibition [9] 6.29% | mean signal [10] 247 | red/green cell ratio (normalised) [11] 1.18 | z-score [12, 18] -0.127 and -0.162 and -0.645 | remaining NAD [14] 10 nM | luciferase signal [15] 36 AU | log fold change Tl+ flux (F380Y) 0.00909 | log fold change Tl+ flux (F380Y/beta1) 0.0138 | log fold change Tl+ flux (F380Y/beta2Delta) 0.00988 | log fold change Tl+ flux (F380Y/beta4) 0.0513
